KDM5B inhibitor: blocks human KDM5B histone demethylase activity; Q9UGL1; AID 1347165; KDM5B demethylase, FDH-coupled NADH fluorescence (FDH is formaldehyde dehydrogenase); Potency, µM (doses to about 57.7 µM), most hits filed as inhibitors; 2.6% of 220,000 active; active = well fitted inhibition curve with a large enough effect; also: 0% is about no effect; nearly all actives have a fitted effect of over 70% in size
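KDM5BΔAP (200 nM final) in 50 mM HEPES pH 7.5, 0.01% Tween-20 was preincubated 10 min at RT with compound over a concentration range. Substrate mix (H3K4me3 12.5 µM, α-KG 25 µM, Fe²⁺, ascorbate, NAD⁺, FDH) was added, and NADH fluorescence change over 30 min gave dose-response curves.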
* hit, by the source's call; i = inactive. Only a selection was taken, and hits are over-represented in it overall. Potency is read from the fitted curve at half-maximal effect.

SMILES	KDM5B inhibitor
O=C(Nc1ccc(Cl)cc1)N1CCC2(CC1)C(=O)NCN2Cc1ccc(Cl)cc1	i
CSc1cccc(N2C(=O)[C@@H]3C[C@@H](NC(=O)c4cccn4C)CCN3C2=O)c1	i
Cc1ccc2nc(CO[C@H]3CN(Cc4cnn(C)c4)C[C@H]3F)[nH]c2c1	i
Cc1cccc2nc(CSc3ccc4ccccc4n3)cc(=O)n12	i
COc1ccccc1CC(=O)N1CCCc2ncc(C(=O)NCc3cccc(Cl)c3)cc21	i
Cc1ccsc1-c1[nH]nc2ncc(-c3cccnc3)nc12	i
CCCCc1ccc(NC(=O)N2CCC3(CC2)OCCO3)cc1	i
CC1CCN(Cc2nnnn2CC(=O)N(C)Cc2ccccn2)CC1	i
O=S(=O)(c1ccc2c(c1)CCO2)N1CCN(Cc2ccccc2)CC1	i
COc1ccc(C(=O)Nc2cc(C)nn2-c2nc(C)cc(C)n2)cc1	i
Cc1occc1-c1nc(-c2ccc(Cl)cc2)no1	i
CN(C)C1(CNC(=O)C2CCN(C(=O)c3ccc(F)cc3)CC2)CCCCC1	i
O=C(NCc1ccccn1)[C@H]1CN(Cc2ccccc2)C[C@H]1C(=O)O	i
COc1ncccc1-c1cccc(COc2ccc3c(cnn3CC[S+](C)(=O)[O-])c2)c1	31.6µM*
O=C(c1cccs1)N(Cc1cccc2[nH]ccc12)C1CC1	i
COc1ccc(-c2nn3c(C(C)C)nnc3s2)cc1OC	i
O=C1CCCC2=C1C(c1ccsc1)CC(=O)N2c1ccc(F)cc1 (configuration not stated)	i
CCn1ncc(CN2CCCC23CCN(c2ccc(C(F)(F)F)cn2)CC3)c1C	28.2µM*
COCCN1C(=O)CS(=O)C12CCN(C(=O)C1(c3ccc(OC)cc3)CC1)CC2 (configuration not stated)	i
COc1ccc(CNC(=O)c2cccc(OC)c2)cc1	i
COc1cc(F)ccc1-c1cn(C)c(=O)n2cc(CN3CCOCC3)nc12	i
COCCC(=O)N[C@@H]1CN(C)C[C@H]1CN(C)C	i
CCOc1ccc(-c2[nH]nc3c2C(c2c(F)cccc2Cl)C(C#N)=C(N)O3)c(OCC)c1 (configuration not stated)	i
COc1ccc(-c2cc(C(=O)NCC[S+](C)(=O)[O-])c3c(c2)N(C)CCO3)cn1	31.6µM*
CCN1CCC(NC(=O)CCc2ncc(-c3ccc(F)cc3)o2)CC1	i
SMILES	KDM5B inhibitor
CCCCS(=O)(=O)CCSS(=O)(=O)O	i
N#CC1CCN(C(=O)c2nc(-c3ccc(F)cc3)c3cnccn23)CC1	31.6µM*
O=C(NC(c1ccccc1)c1ccccc1)C12CC3CC(CC(O)(C3)C1)C2	i
COc1ccc(-c2nnc([C@H]3CCN(Cc4cccc(C#N)c4)C3)o2)cc1	i
N#Cc1ccc(CN2C[C@@H]3OCC(=O)N(CC(N)=O)[C@@H]3C2)cc1	35.5µM*
O=C(Nc1cc(-c2nc3ccccc3o2)ccc1Cl)c1ccc([N+](=O)[O-])o1	i
O=C(c1ccccc1Cl)[C@@H]1[C@@H]2CCCN2[C@]2(C(=O)Nc3ccccc32)[C@@]12C(=O)Nc1ccccc12	i
Cc1nnc(-c2cc(N3CCN(c4ccccn4)CC3)ccn2)n1C(C)C	i
CC[C@H]1CN(S(=O)(=O)c2ccc(OC)cc2)CC[C@H]1CC(=O)N(C)CC#N	i
O=C(C1CCCN(c2nc3ncccc3o2)C1)N1CCOCC1 (configuration not stated)	39.8µM*
CCNC(=O)NC(=O)COC(=O)c1cc(-c2ccc(C)o2)nc2ccccc12	i
COC(=O)C1(C(=O)OC)C2C3C4CC5C6C4C2C6C1C53 (configuration not stated)	i
CNC(=O)[C@@H]1CN(S(=O)(=O)c2ccc(F)c(C)c2)C[C@H]1C1CCN(C)CC1	22.4µM*
Cc1ccc(C(=O)N2CCn3c(nnc3-c3ccccc3)C2)cc1	i
CCOc1cccc(CNC(=O)C23CCCC=C2N(CCOC)C(=O)CC3)c1 (configuration not stated)	i
COc1ccc(Cc2c(C)nn(-c3nc(CC(=O)Nc4ccccc4)cs3)c2C)cc1	i
c1ccc(CCc2nc3nccc(-c4cccnc4)n3n2)cc1	i
Cc1cc(=O)n(CC(=O)Nc2ccc(F)cc2)c(N2CCN(c3ccccc3)CC2)n1	i
N#CCOc1ccc(NC(=O)c2nn(Cc3ccccc3)c(=O)c3ccccc23)cc1	i
COC(CN(C)C(=S)NCC(=O)O)OC	i
CC(C)c1ccc(/C=N/NC(=O)C2CC2c2ccccc2)cc1 (configuration not stated)	i
N#Cc1cc2n(n1)CCCN(C(=O)CC(c1ccccc1)c1ccco1)C2 (configuration not stated)	i
Cc1csc(NC(=O)c2cnc3c(c2)N(C(=O)Cc2ccc(C(C)C)cc2)CCC3)n1	31.6µM*
COc1ccc(-c2ccnc3nc(C4CCCO4)nn23)c(F)c1 (configuration not stated)	25.1µM*
CCCCNc1ncc(C(=O)O)c(C)n1	14.1µM*
CCc1cccc(-n2cc(C(=O)N3CCC(NC(=O)OC(C)(C)C)CC3)nn2)c1	i
Cc1ncsc1CN(C)C1CCc2nn(C)c(=O)n2CC1 (configuration not stated)	i

Screens (PubChem)
